EBV LMP1 NFkB: EBV LMP1-driven NF-kappaB luciferase reporter inhibitors, primary screen, cell-based, luminescence, single point. 350,000 compounds, 0.69% hits. inhibition, % at 12.5 µM. LMP1-induced NF-kappaB luciferase reporter cells; in the data active = inhibition above about 41%; inconclusive = no clear call, values can overlap the other calls
PAX8 reporter: inhibitors of PAX8-driven TPO luciferase reporter, primary screen, RMG-I cells, single concentration; AID 652154, 2013; inhibition, % at 12.6 µM; SteadyGlo, 24 h; 360,000 compounds, 1.2% hits;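 active = mean replicate inhibition at least 60% with every replicate also reaching 60%; inconclusive = only one of the two criteria is met; inactive = mean below 60% and not all replicates reaching 60%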;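 also: luciferase light reporting Pax8 driven TPO promoter activity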
NSD2 inh: NSD2 histone methyltransferase inhibitors, primary screen, biochemical, AlphaScreen, single concentration, set 2; NSD2 peptide methylation, 120 min; 310,000 compounds, 0.54% hits; inhibition, % at 12.5 µM; AID 743445, 2014; in the data active = inhibition above about 50%
Shn3 inh set2: reduction of Shn3 3'UTR firefly luciferase signal, primary screen, Schnurri-3 inhibitor project, cell-based, Clone20 osteoblasts, set 2; 360,000 compounds, 0.52% hits; Clone20 osteoblast Shn3 3'UTR firefly luciferase, 24 h; AID 588674, 2011; inhibition, % at 12.5 µM;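 active = mean inhibition of at least 75% with every replicate also reaching 75%; inconclusive = mean inhibition at least 75% but some replicate below; inactive = mean inhibition below 75%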
Glyco luc inh: increase of ERlucT glycosylation luciferase signal, primary screen, N-linked glycosylation inhibitor project, D54 ERlucT cells, luminescence, set 2; reporter increase, % at 12.5 µM; AID 588692, 2011; 360,000 compounds, 0.23% hits; D54 ERlucT glycosylation luciferase reporter, 24 h; percent of 100 nM tunicamycin response;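 active = mean luciferase reporter signal, scaled so untreated is 0 and the glycosylation-blocking control 100, at or above a set limit in every replicate; inconclusive = mean reaches the limit but not every replicate does; inactive = mean below the limit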;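 also: luciferase carries N-glycosylation sites so blocking glycosylation raises the light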
Env fusion inh: inhibitors of HIV-1 Env-driven cell-cell fusion, primary screen, HeLa-JRFL effector, CEM21 target cells, luciferase | 360,000 compounds, 1.1% hits | inhibition, % at 12.3 µM;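 active = mean replicate inhibition score of at least 50 and every replicate individually at or above 50; inconclusive = only one of the two criteria met; inactive = mean below 50 and not all replicates reaching 50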
Alpha artifact: AlphaScreen signal interference with preloaded methylated product, dose response, artefact control for NSD2 inhibitor project, biochemical, cherry-picked samples | AlphaScreen artifact counterscreen, preloaded methylated H4 peptide | 1,500 compounds, 9.4% hits | shares compounds with NSD2 inh | AC35, µM (top dose mostly 10 µM); call rule not given here
Each line names hits and unclear results; the compound was inactive in the other large screens (follow-up assays come after a bar, where shown). Only some compounds are listed: those with a hit (about 2.8% of all), similar ones and a draw of the others.

Cc1ccc(S(=O)(=O)N(C)C[C@H]2Oc3ccc(NS(=O)(=O)c4c(C)noc4C)cc3C(=O)N([C@@H](C)CO)C[C@@H]2C)cc1	none (no result: EBV LMP1 NFkB, NSD2 inh, Shn3 inh set2, Glyco luc inh)
C[C@@H]1CN([C@@H](C)CO)C(=O)c2cc(NC(=O)CCC(F)(F)F)ccc2O[C@H]1CN(C)C(=O)Nc1cccc2ccccc12	none (no result: EBV LMP1 NFkB, NSD2 inh, Shn3 inh set2, Glyco luc inh)
CC=Cc1ccc2n(c1=O)C[C@@H]1[C@@H](CO)[C@H](C(=O)NCC)[C@H]2N1CC1CCOCC1 (mixture of isomers)	none (no result: EBV LMP1 NFkB, NSD2 inh, Shn3 inh set2, Glyco luc inh, Env fusion inh)
COc1cc(C(=O)C(=O)c2cc(OC)c(O)c(OC)c2)cc(OC)c1O	none
CCNC(=O)C(Sc1ccccc1)c1ccccc1 (stereo not drawn)	none
CCn1c(SCC(=O)N2CCCCC2)nc2c1c(=O)n(C)c(=O)n2C	NSD2 inh 69 | Alpha artifact inactive
Cc1nnc(N/N=C/c2ccccc2O)n1N	NSD2 inh 101 | Alpha artifact inactive
O=C(CSc1nc(-c2ccccc2)c(-c2ccccc2)o1)Nc1nnc(-c2ccccc2)s1	NSD2 inh 76 (no result: PAX8 reporter) | Alpha artifact inactive
CN1CC2(Cc3c1ccc1ccccc31)C(=O)OC(C)(C)OC2=O	NSD2 inh 86.6 | Alpha artifact inactive
Cc1nnc(N/N=C/c2ccc(-c3ccccc3F)o2)n1N	NSD2 inh 85 | Alpha artifact inactive
COc1ccc(S(=O)(=O)N(C)C[C@@H]2Oc3ccc(NC(=O)CCCCCC(=O)Nc4ccccc4N)cc3C(=O)N([C@@H](C)CO)C[C@@H]2C)cc1	none (no result: EBV LMP1 NFkB, NSD2 inh, Shn3 inh set2, Glyco luc inh, Env fusion inh)
CN(C)c1ccc(NC2=C(Cl)C(=O)c3ccccc3C2=O)cc1	NSD2 inh 58.1, Shn3 inh set2 98.1 | Alpha artifact 8.79µM
COc1ccc([Si](C)(C)[C@@H]2[C@@H](CCn3cc([C@H](O)c4ccccc4)nn3)O[C@]3(C(=O)N(C)c4ccccc43)[C@H]2C)cc1	none (no result: EBV LMP1 NFkB, NSD2 inh, Shn3 inh set2, Glyco luc inh)
COc1ccc(NS(=O)(=O)c2cc(NC(=O)COc3ccccc3)ccc2N2CCOCC2)cc1	NSD2 inh 60.1 | Alpha artifact inactive
C[C@@H]1CN([C@H](C)CO)C(=O)c2cc(NC(=O)CCN3CCOCC3)ccc2O[C@@H]1CN(C)S(=O)(=O)c1cccs1	none (no result: EBV LMP1 NFkB, NSD2 inh, Shn3 inh set2, Glyco luc inh)
CCOC(=O)C(C(=O)OCC)c1cc(Br)c2noc3c2c1C(=O)c1ccccc1-3	NSD2 inh 96.7, Shn3 inh set2 98.6 (no result: PAX8 reporter, Env fusion inh) | Alpha artifact inactive
COc1ccc(-c2nnc3n2N=C(C)CS3)cc1	NSD2 inh 68.5 | Alpha artifact inactive
O=C(OCC(=O)N1CCOCC1)c1ccc(Br)cc1	NSD2 inh 64 | Alpha artifact inactive
C/C(=C\C(=O)c1ccccc1)Nc1ccc(O)cc1	NSD2 inh 78.1 (no result: PAX8 reporter) | Alpha artifact inactive
O=C(C[C@H]1C[C@H]2c3cc(NS(=O)(=O)c4ccc(F)cc4)ccc3O[C@H]2[C@H](CO)O1)NC1CCCC1	none (no result: EBV LMP1 NFkB, NSD2 inh, Shn3 inh set2, Glyco luc inh)
COc1ccccc1NC(=O)c1ccccc1NS(=O)(=O)N1CCCC1	NSD2 inh 83.0 (no result: PAX8 reporter, Env fusion inh) | Alpha artifact inactive
O=C(c1cc(-c2ccc(Cl)c(Cl)c2)on1)N1CCCCCC1	NSD2 inh 81 | Alpha artifact inactive
Cc1noc(C)c1NC(=O)N(C)C[C@H]1Oc2ccc(NS(=O)(=O)c3ccccc3)cc2CC(=O)N([C@@H](C)CO)C[C@H]1C	none (no result: EBV LMP1 NFkB, NSD2 inh, Shn3 inh set2, Glyco luc inh)
COCC(=O)Nc1ccc2c(c1)C(=O)N(C)[C@@H]1CC[C@@H](CC(=O)Nc3cn(C)nc3C)O[C@@H]1CO2	none (no result: EBV LMP1 NFkB, NSD2 inh, Shn3 inh set2, Glyco luc inh)
Cn1cc2ccc(N)cc2n1	NSD2 inh 87.5 | Alpha artifact inactive
COc1cccc(-c2ccc([C@@H]3[C@@H](CO)N4C(=O)CN(C(=O)NC(C)C)C[C@H]34)cc2)c1	none (no result: EBV LMP1 NFkB, NSD2 inh, Shn3 inh set2, Glyco luc inh, Env fusion inh)
C[n+]1cccc2c(Br)ccc([O-])c21	NSD2 inh 104 | Alpha artifact inactive
CCN(CC)CCNC(=O)c1cccc(NC(=O)C(=O)c2cc(Br)ccc2NC(C)=O)c1	NSD2 inh 57 | Alpha artifact inactive
Cc1ccc2cccc(OCc3ccc(Br)cc3)c2n1	NSD2 inh 50.8 | Alpha artifact inactive
COc1ccc(-c2c3c(nc4sc(C(=O)Nc5cc(C)on5)c(N)c24)CCC3)cc1	NSD2 inh 52 (no result: PAX8 reporter, Env fusion inh) | Alpha artifact inactive
COc1cccc(CN2CCC(Oc3ccc(C(=O)N4CCCCC4)cc3)CC2)c1O	NSD2 inh 58 | Alpha artifact inactive

Screening results as filed in PubChem.
